Bioassay records as filed in PubChem BioAssay.
Vaccinia Venus = inhibitors of vaccinia virus (Venus reporter). AID 720580. 330,000 compounds, 0.46% hits. Vaccinia virus Venus reporter expression, fluorescence. Potency, µM (doses to about 36.5 µM), for inactives: at the highest dose activity change, negative = inhibition, most hits filed as inhibitors; calls by dose curve; tested in A549 cells; also: potency is read from the fitted curve at half-maximal effect; nearly all actives have a fitted effect of over 30% in size
Vaccinia mCherry = inhibitors of vaccinia virus infection (mCherry reporter signal); Potency, µM (top dose mostly 36.5 µM), without a hit: top-dose activity change, negative = inhibition, usual class: inhibitors; Vaccinia virus mCherry reporter infection, fluorescence; 310,000 compounds, 0.63% hits; calls by dose curve; tested in A549 cells; also: potency is read from the fitted curve at half-maximal effect; nearly all actives have a fitted effect of over 35% in size
HCMV inh = inhibitors of human cytomegalovirus; activity change, negative = inhibition, % at 57.5 µM; HFF cells, HCMV-luciferase reporter, 72 h; stronger effect = lower value; 410,000 compounds, 4.5% hits; in the data active = activity change below about -60%; inconclusive = no clear call, values can overlap the other calls; inactive = above about -39%
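Luciferase read-out from HCMV-luciferase-infected HFFs (MOI 1 PFU/cell) 72 h post infection at 37C; compounds added after 16 h cell attachment; activity normalized between buffer-only basal and Salinomycin (10uM) inhibitor controls.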
Marburg entry inh = inhibitors of Marburg virus binding or cell entry; Marburg virus pseudotyped entry inhibition, cell reporter; Potency, µM (doses to about 37.8 µM), without a hit: top-dose activity change, negative = inhibition, most hits filed as inhibitors; 300,000 compounds, 1.8% hits; AID 540276; calls by dose curve; tested in HEK293 cells; also: potency is read from the fitted curve at half-maximal effect
HCV inhibitor = HCV inhibition. Huh7.5.1 HCVcc-Cre infection, luciferase reporter, 44 h. Potency, µM (doses to about 41.8 µM), for the others: at the highest dose activity change, negative = inhibition, usual class: inhibitors. 340,000 compounds, 3.4% hits; active = well fitted inhibition curve with a large enough effect; inconclusive = small, poorly fitted or top-dose-only effect, or another doubt; inactive = no such curve, though single readings can be large or run the other way; also: potency is read from the fitted curve at half-maximal effect
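Luciferase read-out (15 sec integration) after a 15 min room-temperature substrate step quantifies HCVcc-Cre infection. Cells, 1,000 per well, had compound added 4 h post-plating, then virus at ~0.5 moi, and were cultured 44 h.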
Lassa entry inh = blocks Lassa virus binding to or entry into cells | Lassa virus pseudotype entry inhibition, cell reporter | Potency, µM (series often up to 37.9 µM), for inactives: at the highest dose activity change, negative = inhibition, hits mostly inhibitors | 300,000 compounds, 1.2% hits | AID 540256; calls by dose curve; tested in HEK293 cells; also: potency is read from the fitted curve at half-maximal effect; nearly all actives have a fitted effect of over 50% in size
The depositor's hits bear a star; i = inactive; ? = inconclusive; . = no result shown; [ ] = another dose, or the depositor's remark. The list is not random: actives were taken first. Their share in the collection is about 7.8%. % is scaled to controls: 0 for no effect and ±100 for the full control effect.

SMILES	Vaccinia Venus	Vaccinia mCherry	HCMV inh	Marburg entry inh	HCV inhibitor	Lassa entry inh
COc1ccc(Cn2c(-c3ccc(OC)cc3)nc3ccccc32)cc1	-0.2%	-6.9%	-4.9	17.5%	?	3.0%
CCCC(=O)Nc1sc2c(c1C#N)CCCCC2	-22.7%	.	70.8	18.7%	?	?
COC(=O)c1ccc(Cn2nc(-c3ccc(C)cc3)ccc2=O)cc1	-2.9%	-10.1%	-7.0	16.9%[46.1 µM]	-3.2%	24.7%[46.1 µM]
O=S(=O)(c1ccccc1)N1CCN(C(=S)Nc2ccc(F)cc2)CC1	-13.7%	-23.0%	-26.5	-3.0%	8.9%	-24.7%
Cc1ccc(-c2nnn(CC(=O)N(CC(=O)NC3CCCC3)c3cccc(F)c3)n2)o1	13.8%	-4.6%	-85.5*	-6.6%[46.1 µM]	-12.6%	-4.5%[46.1 µM]
CC(=O)N1CC(C)Sc2ccc(S(=O)(=O)NCCc3ccc(C)cc3)cc21 (stereo not drawn)	.	.	?	.	11.2µM*	.
CN(C)S(=O)(=O)c1cccc(C(=O)NCC2CCCCC2)c1	-6.1%	-4.3%	-78.2*	8.2%[46.1 µM]	-13.1%	-18.5%
Cc1csc(NC(=O)CSc2nc3ccccc3c(=O)[nH]2)n1	-7.9%	-7.0%	52.9	4.61µM*	29.2%	?
O=S(=O)(/C=C/c1ccccc1)N1CCN(c2nc(-c3cccnc3)nc3ccccc23)CC1	-0.8%	i	?	11.2µM*	?	?
CCn1c(=O)n(CC)c2cc(N3CCCC3)c(NC(=O)c3cc(Br)ccc3OC)cc21	.	.	-69.8*	.	?	.
Cc1noc(/C=C/N(C)C)c1S(=O)(=O)N1CCCC(C(=O)NCc2ccccc2Cl)C1 (stereo not drawn)	.	.	-97.9*	-3.3%	?	-9.4%
CCN(CC)c1nc(-c2ccccc2)nc2ccccc12	-16.5%	-7.1%	-62.7*	?	11.2µM*	-9.4%
CCOC(=O)c1nn(-c2ccc3c(c2)OCO3)cc1O	-12.6%	.	-101.4*	-24.2%	-0.7%	16.6%
CCn1cnc2cc(NCc3nc4ccccc4n3Cc3ccccc3)ccc21	-16.8%	-25.3%	-33.8	?	-0.8%	10µM*
CC(C)n1c(O)c(/C=C2\C=NN=C2c2ccccc2)sc1=S	-23.5%	-10.9%	?	11.2µM*	-42.4%	?
CCOC(=O)c1c(C)[nH]c(C)c1C(=O)COC(=O)c1cccc(S(=O)(=O)NC)c1	-20.4%	-4.7%	35.5	-4.9%	-25.1%	15.5%
CCOc1ccc(S(=O)(=O)N2CCCCC2)cc1NC(=O)Cc1ccccc1	.	.	-37.6	.	-7.3%	.
CCCCc1ccc(-c2ccc(Br)cc2O)nc1	.	.	28.7	?	-10.0%	6.8%
Clc1ccc(CNc2nc(CN3CCOCC3)nc3scc(-c4ccccc4)c23)cc1	?	?	-20.5	20µM*	?	?
c1ccc(CNc2nc(-c3cccs3)nc3ccccc23)cc1	-15.3%	-15.5%	-73.9*	6.8%	?	4.3%
Cc1ccccc1OCC(O)CN(Cc1ccccc1O)C1CCCCC1 (stereo not drawn)	?	-23.6%	?	11.2µM*	-9.3%	-16.3%[46.1 µM]
C=CCC[C@H](Cc1ccc(F)cc1)C(=O)OC[C@H](Cc1c[nH]c2ccccc12)NC(=O)[C@H](CC=C)CC(=O)N(CCO)Cc1ccccc1	22.4µM*	?	56.4	.	?	.
CC1=C(C(=O)Nc2ccccn2)C(c2ccccc2)n2ncnc2N1 (stereo not drawn)	-1.1%	.	-4.5	4.4%	9.6%	7.3%
COCCNC(=O)CSc1nc(-c2ccc(OC)c(OC)c2)cc(C(F)(F)F)n1	-12.5%	-10.9%[1.46 µM]	0.6	-14.6%	?	-0.8%
COc1ccc(NC(=O)CN(C)C(=O)c2cccc(S(=O)(=O)N3CCN(Cc4ccccc4)CC3)c2)cc1	-17.0%	-3.0%	.	?	?	?
SMILES	Vaccinia Venus	Vaccinia mCherry	HCMV inh	Marburg entry inh	HCV inhibitor	Lassa entry inh
CN(C)c1ccc(-c2noc(-c3ccccc3O)n2)cc1	.	.	55.0	?	-1.3%	5.8µM*
O=C(O)CCC(NC(=O)c1ccc(Cl)cc1)C(=O)O (stereo not drawn)	8.6%	i	18.2	2.4%[46.1 µM]	2.1%	5.6%
CCSc1nc(C2CC2)cc(-c2cccs2)c1C#N	-4.2%	-0.9%	-31.7	1.7%	7.94µM*	-1.2%
COc1ccccc1CNc1nc(NCc2ccccc2F)c2sccc2n1	-26.2%	-11.1%	.	.	.	.
CCOc1ccccc1Nc1cc(-c2ccccc2)nc(C)n1	-5.0%	-4.7%	-14.3	-24.6%[46.1 µM]	.	12.4%[46.1 µM]
C[C@@H]1CN([C@H](C)CO)C(=O)c2cc(NC(=O)Cc3ccccc3)ccc2O[C@H]1CN(C)Cc1ccc(Oc2ccccc2)cc1	?	?	52.5	.	11.2µM*	.
Cc1ccc(C)c(-c2cc(C(=O)Nc3nccs3)c3ccccc3n2)c1	.	.	-70.7*	-12.9%	?	-24.3%
CCN(CC)S(=O)(=O)c1ccc(C(=O)Nc2cc(C)cc(C)c2)cc1	-17.3%	-24.4%	-38.7	?	-30.0%	?
O=C(O)c1ccc(/C=N/NC(=O)C2CC2(c2ccccc2)c2ccccc2)cc1 (stereo not drawn)	.	.	-13.1	.	.	.
COc1ccc(Cl)cc1Nc1nc(-c2sc(NC(=O)C(C)(C)C)nc2C)cs1	-24.9%	-28.9%	-90.3*	.	?	.
O=[N+]([O-])c1ccc(S(=O)(=O)CC2CSc3nc4ccccc4n32)cc1 (stereo not drawn)	-16.7%	-14.8%	-78.8*	?	?	?
CCCCCCC(=O)Nc1ccc(C(=O)N/N=C/c2cccnc2)cc1	-6.6%	-12.6%	10.0	-19.0%	-18.2%	-1.0%
O=C(Cn1ncc(Cl)c(Cl)c1=O)N1CCc2ccccc21	?	?	-95.1*	?	?	?
CCC(C)(C)NC(=O)Cn1c(=O)ccc2cc(S(=O)(=O)N3CCC(C)CC3)ccc21	-4.2%	-8.7%	-12.2	.	.	16.4%[46.1 µM]
Cc1cccc(-c2nc(CSCC(=O)N3CCN(c4ccccn4)CC3)c(C)o2)c1	.	.	-66.2*	?	11.2µM*	?
c1ccc(Nc2ccccn2)cc1	.	.	-15.8	1.2%	-11.8%	4.8%
COc1cc(-c2nccc3[nH]nc(-c4ccccc4)c23)cc(OC)c1OC	.	.	-18.9	.	.	.
COc1ccc(-c2cc(C(C)=O)c(C)n2CCC(=O)Nc2ccc(C)cc2Cl)cc1	-9.2%	-13.1%	?	.	.	-1.2%[46.1 µM]
COc1cc2c(c(OC)c1OC)-c1ccc(O)cc1[C@@H](NC(C)=O)CC2	?	-12.1%	-78.4*	.	-9.9%	.
Cc1ccc(Cl)cc1N1CCN(C(c2ccc(C#N)cc2)c2nnnn2C2CCCC2)CC1 (stereo not drawn)	2.9%	5.0%	?	5.8µM*	8.2%	-18.4%
CCOc1ccc2nc(N/C(N)=N/C(=S)Nc3ccc(C)c(C)c3)nc(C)c2c1	-9.2%	-22.9%	-31.4	9.1%	-18.6%	-1.1%
CC(C)c1ccc(NC(=O)C2CCCN(S(=O)(=O)c3ccc4c(c3)C(C)(C)C(=O)N4C)C2)cc1 (stereo not drawn)	-20.3%	3.3%	?	.	12.6µM*	.
CCOCCCNC(=O)c1cc2c(=O)n(CC)c3ccccc3c2s1	.	.	-13.9	.	?	.
N#CCCN(C(=O)CSc1ncccn1)c1ccc2c(c1)OCCO2	.	.	12.2	.	12.8%	.
Cc1ccc(C)c2sc(N3CCN(C(=O)C(C)(C)C)CC3)nc12	-10.1%	-7.2%	-8.1	.	.	-3.3%[46.1 µM]
